Measurements taken from PubChem BioAssay (NCI).
About 79,000 compounds went through this panel and 15% of them were active in at least one assay; those are over-represented in the sample as a whole. Calls of active or inactive are those of the source. Rule as the data show it: active = growth inhibition above about 70%; inactive = the rest.

Columns and labels:
[1] = NCI Yeast Anticancer Drug Screen. Data for the rad52 strain (AID 147);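 also: 0% = growth of vehicle-treated control cultures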; details: S. cerevisiae rad52 mutant growth inhibition, stronger effect = higher value
Outline: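 The repair-mutant yeast strain was incubated with compounds, then growth was read and inhibition derived relative to vehicle.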

[2] = NCI Yeast Anticancer Drug Screen. Data for the wt1 strain (AID 149);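 also: 0% = growth of vehicle-treated wt1 cultures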; details: S. cerevisiae wt1 strain (SPY 50644) growth inhibition, stronger effect = higher value
Outline: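 Readout: yeast growth inhibition, normalised to vehicle controls, in the wt1 strain exposed to test compounds.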

[3] = NCI Yeast Anticancer Drug Screen. Data for the rad50EPP+ strain (AID 151);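 also: 0% = growth of vehicle-treated control cultures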; details: S. cerevisiae rad50 mutant strain, stronger effect = higher value
Outline: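 Vehicle-normalised growth inhibition; rad50EPP+ yeast strain, altered in DNA damage repair, compound-treated.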

[4] = NCI Yeast Anticancer Drug Screen. Data for the mgt1 strain (AID 153); details: S. cerevisiae mgt1 mutant growth inhibition, stronger effect = higher value
Outline: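 Vehicle-normalized growth inhibition is determined in mgt1 yeast, a strain selected for a defined alteration in DNA repair or cell cycle control.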

[5] = NCI Yeast Anticancer Drug Screen. Data for the rad50 strain (AID 155);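 also: 0% = growth of vehicle-only cultures of the same strain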; details: S. cerevisiae rad50 strain growth inhibition, stronger effect = higher value
Outline: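 Compounds were tested on a yeast strain with an engineered DNA damage repair alteration; the reported value is growth inhibition normalised to vehicle treatment.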

[6] = NCI Yeast Anticancer Drug Screen. Data for the mec2-1 strain (AID 157); details: S. cerevisiae mec2-1 strain, stronger effect = higher value
Outline: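 Mutant yeast (mec2-1) grown with compound; growth inhibition relative to vehicle control reported.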

[7] = NCI Yeast Anticancer Drug Screen. Data for the rad14 strain (AID 159);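 also: 0% = growth of vehicle-treated control cultures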; details: S. cerevisiae rad14 strain growth inhibition, stronger effect = higher value
Outline: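 Compound-treated yeast with a defined DNA-repair lesion; growth inhibition normalised to vehicle-treated cultures.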

[8] = NCI Yeast Anticancer Drug Screen. Data for the sgs1 mgt1 strain (AID 161);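 also: 0% = growth of cultures given vehicle only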; details: S. cerevisiae sgs1 mgt1 strain, stronger effect = higher value
Outline: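 Compounds are added to genetically altered yeast, and growth is compared with cultures given vehicle alone to give percent inhibition.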

[9] = NCI Yeast Anticancer Drug Screen. Data for the CLN2oe strain (AID 163);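 also: 0% = growth of vehicle-only control cultures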; details: S. cerevisiae CLN2oe strain, stronger effect = higher value
Outline: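 Compounds are applied to yeast harbouring a defined cell-cycle control change; reduced growth compared with vehicle-treated controls gives the value.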

[10] = NCI Yeast Anticancer Drug Screen. Data for the cln2 rad14 strain (AID 165);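 also: 0% = growth equal to vehicle treated cultures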; details: S. cerevisiae cln2 rad14 strain, stronger effect = higher value
Outline: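 Readout is yeast growth inhibition versus vehicle-treated controls, using a strain with cln2 and rad14 alterations exposed to compound.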

[11] = NCI Yeast Anticancer Drug Screen. Data for the bub3 strain (AID 167); details: S. cerevisiae bub3 mutant strain, stronger effect = higher value
Outline: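 Growth of a checkpoint-deficient yeast mutant is measured after compound exposure. Values represent inhibition relative to vehicle.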

[12] = NCI Yeast Anticancer Drug Screen. Data for the wt2 strain (AID 169);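 also: 0% = growth of vehicle-treated yeast cultures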; details: S. cerevisiae wt2 strain growth inhibition, stronger effect = higher value
Outline: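 Against vehicle-treated controls, the growth of yeast exposed to each compound was compared, and the inhibition was recorded.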

[13] = NCI Yeast Anticancer Drug Screen. Data for the mlh1 strain (AID 171);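 also: 0% = growth of vehicle-treated control cultures of the same strain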; details: S. cerevisiae mlh1 strain growth inhibition, stronger effect = higher value
Outline: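 Measured: yeast growth. Reference: vehicle-treated controls. Organism: strain with a defined alteration affecting DNA damage repair or cell cycle control, treated with compound.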

[14] = NCI Yeast Anticancer Drug Screen. Data for the sgs1 strain (AID 173);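 also: 0% = growth of vehicle-only control cultures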; details: S. cerevisiae sgs1 mutant, stronger effect = higher value
Outline: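 Each compound was added to cultures of the altered yeast strain. Growth was recorded, and inhibition was derived by comparison with vehicle controls.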

[15] = NCI Yeast Anticancer Drug Screen. Data for the mlh1 rad18 strain (AID 175); details: S. cerevisiae mlh1 rad18 strain growth inhibition, stronger effect = higher value
Outline: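 Genetically defined yeast (DNA repair-deficient) exposed to compounds; growth inhibition determined relative to vehicle.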

[16] = NCI Yeast Anticancer Drug Screen. Data for the rad18 strain (AID 177); details: S. cerevisiae rad18 mutant growth inhibition, stronger effect = higher value
Outline: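 Vehicle-treated cultures served as the baseline for scoring compound-induced growth inhibition in DNA-repair-mutant yeast.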

[17] = at 5.0 µM (retest, dose inferred, filed as 0.5)
[18] = at 50.0 µM (retest, dose inferred, filed as 5.0)

Measured: growth inhibition

OCC(O)C(O)CO (stereo not drawn) (tested in a mixture with another compound)
inactive: [1]; at 1.2 µM -2% | [1]; at 3.7 µM -3% | [1]; at 11.0 µM -1% | [1]; at 33.0 µM -4% | [1]; at 100.0 µM 8% | [2]; at 1.2 µM -4% | [2]; at 3.7 µM -4% | [2]; at 11.0 µM -5% | [2]; at 33.0 µM -2% | [2]; at 100.0 µM 0% | [3]; at 1.2 µM 1% | [3]; at 3.7 µM 2% | [3]; at 11.0 µM 6% | [3]; at 33.0 µM 9% | [3]; at 100.0 µM 10% | [4]; at 1.2 µM 0% | [4]; at 3.7 µM -2% | [4]; at 11.0 µM -1% | [4]; at 33.0 µM 5% | [4]; at 100.0 µM 0% | [5]; at 1.2 µM -8% | [5]; at 3.7 µM -17% | [5]; [17] -130% | [5]; at 11.0 µM -3% | [5]; at 33.0 µM 16% | [5]; at 50.0 µM 15.4% | [5]; at 100.0 µM -1% | [6]; at 1.2 µM -1% | [6]; at 3.7 µM 0% | [6]; [17] -47% | [6]; at 11.0 µM -6% | [6]; at 33.0 µM 0% | [6]; [18] -1% | [6]; at 50.0 µM 32.4% | [6]; at 100.0 µM 3% | [7]; at 1.2 µM -1% | [7]; at 3.7 µM -5% | [7]; at 11.0 µM -4% | [7]; at 33.0 µM -3% | [7]; at 100.0 µM -1% | [8]; [17] -57% | [8]; [18] 39% | [8]; at 50.0 µM -2.1% | [9]; at 1.2 µM 2% | [9]; at 3.7 µM -1% | [9]; at 11.0 µM 0% | [9]; at 33.0 µM 0% | [9]; at 100.0 µM 1% | [10]; [17] -60% | [10]; [18] -30% | [10]; at 50.0 µM -44.6% | [11]; at 1.2 µM -1% | [11]; at 3.7 µM -4% | [11]; [17] -64% | [11]; at 11.0 µM -3% | [11]; at 33.0 µM -2% | [11]; [18] 25% | [11]; at 50.0 µM 12.3% | [11]; at 100.0 µM 3% | [12]; at 1.2 µM -2% | [12]; at 3.7 µM 1% | [12]; at 11.0 µM 0% | [12]; at 33.0 µM -2% | [12]; at 100.0 µM 0% | [13]; at 1.2 µM 8% | [13]; at 3.7 µM -1% | [13]; at 11.0 µM -5% | [13]; at 33.0 µM -5% | [13]; at 100.0 µM -3% | [14]; at 1.2 µM -1% | [14]; at 3.7 µM 1% | [14]; at 11.0 µM 2% | [14]; at 33.0 µM 2% | [14]; at 100.0 µM -2% | [15]; [17] -110% | [15]; [18] 29% | [15]; at 50.0 µM -9.65% | [16]; at 1.2 µM -4% | [16]; at 3.7 µM -3% | [16]; at 11.0 µM -2% | [16]; at 33.0 µM -2% | [16]; at 100.0 µM 1%
active: [5]; [18] 82%
